Results filed as inconclusive are left out. Unmarked numbers belong to inactive results. Calls of active or inactive are those of the source. Calls follow the shape of the dose curve; as a rule, active = well fitted cell-killing curve with a large enough effect; inconclusive = small, poorly fitted or top-dose-only effect, or effect the other way; inactive = flat fitted curve, though single readings scatter.

30 molecules from PubChem BioAssay (NCATS) can be followed below.

Common to all, as to experiment: Primary qHTS to identify gynecologic anti-cancer compounds using libraries of approved drugs and bioactive compounds (AID 1345084); also: nearly all actives have a fitted effect of over 55% in size
What all share (conditions): Gynecologic cancer cell panel viability, ATPlite luminescence, 48 h; series mostly up to 57.5 µM
In general terms: qHTS replaces the single test concentration by a dilution series.

One assay concerns SKOV3. In outline: (§1)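 Cells, 1,000 per well, were allowed to settle for 16 h at 37 C before compound addition. Five concentrations were tested for 48 h, and viability was read by ATPlite luminescence after 15 min at room temperature.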
A further assay deals with Tov-21-G. An outline of the steps: as §1
For another assay, the system named is Tov112D. In outline: as §1
% is scaled to controls: 0 for no effect and ±100 for the full control effect; potency is read from the fitted curve at half-maximal effect.

With `Cc1nc(NC(=O)N2CCC[C@H]2C(N)=O)sc1-c1ccnc(C(C)(C)C(F)(F)F)c1`, in the assay on SKOV3, the Potency was 12.6 µM (active). Moreover, the Potency entry in the assay with Tov-21-G and in the assay with Tov112D was “inactive” throughout.

On to `C=C(C(=O)OC[C@H]1O[C@@H](OC(=O)/C=C/c2ccccc2)[C@H](O)[C@@H](O)[C@@H]1O)C(O)CO` (stereo not given in full), for which the Potency result in the assay with SKOV3, with Tov-21-G and with Tov112D was “inactive” each time.

With `CC(=O)O[C@@H]1C[C@@]23C[C@@]24CC[C@H](O[C@@H]2OC[C@H](O)[C@H](O)[C@H]2O)C(C)(C)[C@@H]4CC[C@H]3[C@]2(C)[C@@H](O)C34O[C@H](C[C@@H](C)[C@@H]3[C@@]12C)[C@@H](C(C)(C)O)O4`, the Potency entry in the assay on SKOV3, with Tov-21-G and in the assay with Tov112D was “inactive” in each case.

As for `CNC(=O)[C@@H](c1ccccc1)N1CCc2cc(OC)c(OC)cc2[C@@H]1CCc1ccc(C(F)(F)F)cc1`, the Potency entry with SKOV3, in the assay on Tov-21-G and with Tov112D was “inactive” in each case.

Turning to `CC(C)(C)c1ccc(C(=O)Nc2cc(Cl)c(Br)cc2C(=O)O)cc1`, the Potency result with SKOV3, in the assay on Tov-21-G and in the assay on Tov112D was “inactive” throughout.

With `CC(C)NC(=O)N1CC[C@H](N=C2Nc3cc(F)ccc3N(CC(F)F)c3ccc(Cl)cc32)C1`, the activity change, negative = cytotoxicity in the assay on SKOV3 is 18.3% [at 11.6 µM]; in the assay on Tov-21-G it was -31.2% [at 11.6 µM]; with Tov112D, -4.53% [at 11.6 µM].

In the case of `COC1=CC(=O)C=C(C)C12Oc1c(Cl)c(OC)cc(OC)c1C2=O` (stereo not given), the Potency entry in the assay on SKOV3, in the assay with Tov-21-G and in the assay with Tov112D was “inactive” each time.

Turning to `COc1cc(C(=O)NCC2(N(C)C)CCCC2)cc(OC)c1OCc1ccccc1`, the Potency entry in the assay on SKOV3, in the assay with Tov-21-G and in the assay with Tov112D was “inactive” throughout.

`Fc1ccc(CN2CCC(Nc3ccc(C(F)(F)F)nn3)CC2)cc1F`: the Potency entry in the assay on SKOV3, with Tov-21-G and with Tov112D was “inactive” throughout.

In the case of `Cc1cc2sc(NC(=O)Cc3ccccc3)nc2cc1Cl`, the Potency result in the assay with SKOV3, in the assay with Tov-21-G and with Tov112D was “inactive” in each case.

Take `CC(C)(Cc1nc(-c2ccc(O)cn2)no1)C(=O)NC1=C(C(=O)O)CCCC1`: the Potency entry in the assay with SKOV3, in the assay with Tov-21-G and in the assay on Tov112D was “inactive” in each case.

In the case of `C=C1[C@H]2CC[C@H](C(=O)O)[C@@]23CC[C@H](C3)C1(C)C`, the Potency result in the assay with SKOV3, in the assay with Tov-21-G and in the assay with Tov112D was “inactive” each time.

On to `O=c1[nH]c2ccccc2n1CCN1CCN(c2cccc(C(F)(F)F)c2)CC1`, for which the Potency result in the assay on SKOV3, in the assay with Tov-21-G and with Tov112D was “inactive” each time.

In the case of `C=C1CCCC2(C)CCC(C(C)(C)OC3OC(C)C(O)C(O)C3OC(=O)/C(C)=C\C)CC12` (stereo not given), the Potency entry in the assay on SKOV3, with Tov-21-G and with Tov112D was “inactive” in each case.

For `N[C@@H]1c2cccnc2[C@H](OC(=O)N2CCC(n3c(=O)[nH]c4ncccc43)CC2)CC[C@H]1c1cccc(F)c1F`, the Potency entry in the assay with SKOV3, with Tov-21-G and with Tov112D was “inactive” each time.

Take `CNCc1cc(-c2ccccc2F)n(S(=O)(=O)c2cccnc2)c1`: the Potency result in the assay on SKOV3, with Tov-21-G and in the assay with Tov112D was “inactive” in each case.

In the case of `CCC(C)c1ccc(NC(=O)Cn2cnc3c2c(=O)n(C)c(=O)n3C)cc1` (stereo not given), the Potency entry with SKOV3, in the assay on Tov-21-G and in the assay on Tov112D was “inactive” throughout.

Take `O=C(NC1CCC1)c1ccc(C#Cc2cccc(F)c2)nc1`: the Potency result in the assay on SKOV3, in the assay on Tov-21-G and with Tov112D was “inactive” in each case.

In the case of `Cn1ccc(NC(=O)c2cc(Oc3ccc(C(=O)N4CCC4)c(F)c3)c3c(c2)OC(C)(C)C3)n1`, the Potency result in the assay with SKOV3, with Tov-21-G and in the assay on Tov112D was “inactive” in each case.

Turning to `C=C1CC[C@@H]2[C@](C)(CO)[C@H](O)CC[C@@]2(C)[C@@H]1/C=C/C1=CCOC1=O`, the Potency result with SKOV3, in the assay with Tov-21-G and in the assay on Tov112D was “inactive” each time.

On to `O=C(NCCCc1ccccc1)c1cccc(-c2cc(O)c3ncccc3c2)c1`, for which the Potency was 11.2 µM (active) in the assay with SKOV3 and 17.8 µM (active) in the assay with Tov112D. For the same molecule, the Potency result with Tov-21-G is “inactive”.

In the case of `Cc1cc(F)c(C(=O)Nc2cccc(-c3nncn3C(C)C)n2)cc1-n1cnc(C2CC2)c1`, the Potency result with SKOV3, in the assay with Tov-21-G and in the assay on Tov112D was “inactive” each time.

For the molecule `Fc1ccc(-c2nc(-c3ccccc3F)[nH]c2-c2ccncc2)cc1`, the Potency result with SKOV3, with Tov-21-G and in the assay on Tov112D was “inactive” in each case.

`CC[N+]1(C/C2=C/CCCCCC2)CCC(NC(=O)C2c3cc(Cl)ccc3Oc3ccc(Cl)cc32)CC1` (stereo not given): the Potency result in the assay on SKOV3, in the assay on Tov-21-G and in the assay on Tov112D was “inactive” in each case.

Turning to `COc1cc2c(c(OC)c1CC=C(C)C)C[C@H](c1ccc(O)c(CC=C(C)C)c1O)CO2`, the Potency entry in the assay with SKOV3, in the assay on Tov-21-G and in the assay with Tov112D was “inactive” in each case.

For the molecule `Cc1nc(NC(=O)N2CCCC2C(N)=O)sc1-c1ccnc(C(C)(C)C(F)(F)F)c1` (stereo not given), the Potency in the assay with SKOV3 was 8.91 µM (active). The Potency entry with Tov-21-G and with Tov112D was “inactive” in each case.

As for `Cc1cccc(-c2[nH]ncc2-c2ccnc3ccccc23)n1`, the Potency result with SKOV3, in the assay with Tov-21-G and in the assay with Tov112D was “inactive” throughout.

With `CC(=O)OC1CC(C)C2(CCC3(CC(=O)OC3O)O2)C2(C)CCCC(C)(C)C12` (stereo not given), the Potency result in the assay with SKOV3, in the assay with Tov-21-G and in the assay on Tov112D was “inactive” in each case.

On to `C=C[C@](C)(O)CC[C@H]1C(C)=CC(=O)[C@H]2C(C)(C)CCC[C@]12C`, for which the Potency result in the assay on SKOV3, with Tov-21-G and with Tov112D was “inactive” each time.

Take `CCCNCCc1ccc(NS(=O)(=O)c2ccc(OC(F)(F)F)cc2)cc1`: the Potency entry in the assay on SKOV3, in the assay on Tov-21-G and in the assay with Tov112D was “inactive” in each case.
